# Columns and labels:
# Assay in all cases: DAPPL (digital affinity profiling via proximity ligation, sequencing); 10 mM Tris-HCl pH 7.5, 50 mM NaCl, 1 mM DTT, 4% glycerol, room temperature, 30 min; GST-TFs on glutathione beads, 16-mer random dsDNA library, 0.1% formaldehyde crosslink after washing; high values mean tight binding
# FLI1 = molecular target: T1, FLI1 (Homo sapiens, UniProt Q01543 1-452); conditions: protein: recombinant; tags: N-terminal GST; dsDNA, one strand shown
# T1 sequence: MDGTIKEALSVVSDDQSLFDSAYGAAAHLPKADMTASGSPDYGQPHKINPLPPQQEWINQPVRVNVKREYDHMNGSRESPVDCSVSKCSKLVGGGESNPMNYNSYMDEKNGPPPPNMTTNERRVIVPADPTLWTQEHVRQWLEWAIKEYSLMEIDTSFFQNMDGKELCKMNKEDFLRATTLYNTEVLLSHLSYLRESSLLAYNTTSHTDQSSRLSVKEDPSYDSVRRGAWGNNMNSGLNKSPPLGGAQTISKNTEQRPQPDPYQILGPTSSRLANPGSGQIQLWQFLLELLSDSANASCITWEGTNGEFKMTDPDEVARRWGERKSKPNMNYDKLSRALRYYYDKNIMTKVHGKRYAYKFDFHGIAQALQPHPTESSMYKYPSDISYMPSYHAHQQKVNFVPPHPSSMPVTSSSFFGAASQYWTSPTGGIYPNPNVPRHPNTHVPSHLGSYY
# In short: (§1)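 GST fusions of human transcription factors were expressed in yeast and captured with glutathione beads. Once given DNA barcodes and pooled alongside a tag-only sample, they were incubated for 30 min at room temperature with 200 nmole of a random double-stranded 16-mer DNA library in Tris/NaCl/DTT/glycerol buffer, then washed, crosslinked (0.1% formaldehyde), proximity-ligated, PCR-amplified and sequenced on an Illumina NextSeq500. The binding signal of each hexamer is its read frequency for a factor divided by its frequency for the tag-only sample.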
# ELK1 = molecular target: T2, ELK1 (Homo sapiens, UniProt P19419 1-428); conditions: protein: recombinant; tags: N-terminal GST; dsDNA, one strand shown
# T2 sequence: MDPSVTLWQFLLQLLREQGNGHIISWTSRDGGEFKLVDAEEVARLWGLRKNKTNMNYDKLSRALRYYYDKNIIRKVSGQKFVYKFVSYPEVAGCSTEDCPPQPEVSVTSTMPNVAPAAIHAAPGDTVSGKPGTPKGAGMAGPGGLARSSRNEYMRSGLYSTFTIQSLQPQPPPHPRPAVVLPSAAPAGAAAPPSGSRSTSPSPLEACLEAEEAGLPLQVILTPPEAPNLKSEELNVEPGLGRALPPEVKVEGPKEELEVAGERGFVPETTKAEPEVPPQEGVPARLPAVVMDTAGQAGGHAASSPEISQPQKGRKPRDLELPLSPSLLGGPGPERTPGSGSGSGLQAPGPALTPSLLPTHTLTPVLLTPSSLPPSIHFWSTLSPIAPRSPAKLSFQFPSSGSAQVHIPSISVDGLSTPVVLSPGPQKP
# In short: as §1
# GABPA = molecular target: T3, GABPA (Homo sapiens, UniProt Q06546 1-454); conditions: protein: recombinant; tags: N-terminal GST; dsDNA, one strand shown
# T3 sequence: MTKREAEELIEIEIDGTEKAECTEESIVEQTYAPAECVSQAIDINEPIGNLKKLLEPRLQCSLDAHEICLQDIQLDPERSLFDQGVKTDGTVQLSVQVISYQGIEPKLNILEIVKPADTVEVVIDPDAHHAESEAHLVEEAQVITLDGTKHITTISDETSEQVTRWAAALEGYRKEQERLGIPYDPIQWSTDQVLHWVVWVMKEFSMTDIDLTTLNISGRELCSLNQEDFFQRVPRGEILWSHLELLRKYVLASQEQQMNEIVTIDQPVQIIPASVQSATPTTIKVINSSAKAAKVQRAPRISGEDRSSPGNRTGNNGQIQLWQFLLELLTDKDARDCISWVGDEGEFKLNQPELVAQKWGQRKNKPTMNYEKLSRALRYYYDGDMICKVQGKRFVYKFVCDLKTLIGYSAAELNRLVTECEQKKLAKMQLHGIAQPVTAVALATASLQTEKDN
# In short: as §1
# ERG = molecular target: T4, ERG (Homo sapiens, UniProt P11308 1-479); conditions: protein: recombinant; tags: N-terminal GST; dsDNA, one strand shown
# T4 sequence: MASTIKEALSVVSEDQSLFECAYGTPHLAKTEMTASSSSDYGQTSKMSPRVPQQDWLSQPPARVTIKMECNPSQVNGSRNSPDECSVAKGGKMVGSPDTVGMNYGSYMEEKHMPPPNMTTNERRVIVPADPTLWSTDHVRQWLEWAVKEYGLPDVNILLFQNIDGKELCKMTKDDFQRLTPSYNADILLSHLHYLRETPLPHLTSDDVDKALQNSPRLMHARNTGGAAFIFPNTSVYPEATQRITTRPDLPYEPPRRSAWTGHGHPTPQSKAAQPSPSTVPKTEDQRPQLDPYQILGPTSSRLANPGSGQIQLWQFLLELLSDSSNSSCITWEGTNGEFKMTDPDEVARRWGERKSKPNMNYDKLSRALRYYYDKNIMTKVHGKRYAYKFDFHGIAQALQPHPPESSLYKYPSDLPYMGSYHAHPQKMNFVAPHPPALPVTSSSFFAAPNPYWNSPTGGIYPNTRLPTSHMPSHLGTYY
# In short: as §1
# ELF1 = ELF1 (Homo sapiens, UniProt P32519 1-619); conditions: protein: recombinant; tags: N-terminal GST; dsDNA, one strand shown
# ELF1, sequence (P32519 whole entry): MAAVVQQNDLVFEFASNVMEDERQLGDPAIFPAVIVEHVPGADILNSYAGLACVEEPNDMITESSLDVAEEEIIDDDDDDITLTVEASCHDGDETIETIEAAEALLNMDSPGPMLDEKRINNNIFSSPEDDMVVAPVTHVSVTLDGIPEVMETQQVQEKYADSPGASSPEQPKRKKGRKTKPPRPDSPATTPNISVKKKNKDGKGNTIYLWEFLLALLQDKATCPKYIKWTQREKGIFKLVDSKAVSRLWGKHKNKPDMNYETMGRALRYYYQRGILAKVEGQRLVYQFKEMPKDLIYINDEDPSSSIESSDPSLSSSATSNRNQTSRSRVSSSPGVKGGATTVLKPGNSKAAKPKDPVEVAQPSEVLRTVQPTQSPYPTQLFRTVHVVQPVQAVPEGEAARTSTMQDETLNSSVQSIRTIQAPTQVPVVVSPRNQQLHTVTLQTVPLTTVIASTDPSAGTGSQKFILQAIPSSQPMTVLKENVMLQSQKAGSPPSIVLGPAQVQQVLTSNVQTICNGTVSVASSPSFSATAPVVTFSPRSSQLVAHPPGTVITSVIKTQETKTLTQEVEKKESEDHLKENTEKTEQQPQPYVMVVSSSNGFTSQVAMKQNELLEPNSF
# In short: as §1
# EHF = molecular target: T5, EHF (Homo sapiens, UniProt Q9NZC4 1-300); conditions: protein: recombinant; tags: N-terminal GST; dsDNA, one strand shown
# T5 sequence: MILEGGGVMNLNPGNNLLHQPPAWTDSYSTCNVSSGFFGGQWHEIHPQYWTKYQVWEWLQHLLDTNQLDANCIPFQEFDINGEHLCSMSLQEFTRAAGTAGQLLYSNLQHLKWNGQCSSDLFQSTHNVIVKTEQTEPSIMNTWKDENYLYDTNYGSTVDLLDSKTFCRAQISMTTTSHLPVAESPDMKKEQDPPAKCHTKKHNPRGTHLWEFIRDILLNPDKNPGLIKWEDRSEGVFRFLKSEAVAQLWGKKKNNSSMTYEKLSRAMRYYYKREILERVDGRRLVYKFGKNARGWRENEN
# In short: as §1
# SPI1 = SPI1 (Homo sapiens, UniProt P17947 1-270); conditions: protein: recombinant; tags: N-terminal GST; dsDNA, one strand shown
# In short: as §1
# SPIB = SPIB (Homo sapiens, UniProt Q01892 1-262); conditions: protein: recombinant; tags: N-terminal GST; dsDNA, one strand shown
# SPIB, sequence (Q01892 whole entry): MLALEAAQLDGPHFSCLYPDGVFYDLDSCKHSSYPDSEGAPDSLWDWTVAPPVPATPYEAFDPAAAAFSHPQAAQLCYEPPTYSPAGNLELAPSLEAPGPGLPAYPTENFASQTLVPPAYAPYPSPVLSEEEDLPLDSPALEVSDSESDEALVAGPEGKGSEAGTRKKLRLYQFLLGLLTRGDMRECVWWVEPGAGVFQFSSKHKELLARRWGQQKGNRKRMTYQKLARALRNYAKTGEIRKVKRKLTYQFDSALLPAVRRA
# In short: as §1
# ELK3 = molecular target: T6, ELK3 (Homo sapiens, UniProt P41970 1-407); conditions: protein: recombinant; tags: N-terminal GST; dsDNA, one strand shown
# T6 sequence: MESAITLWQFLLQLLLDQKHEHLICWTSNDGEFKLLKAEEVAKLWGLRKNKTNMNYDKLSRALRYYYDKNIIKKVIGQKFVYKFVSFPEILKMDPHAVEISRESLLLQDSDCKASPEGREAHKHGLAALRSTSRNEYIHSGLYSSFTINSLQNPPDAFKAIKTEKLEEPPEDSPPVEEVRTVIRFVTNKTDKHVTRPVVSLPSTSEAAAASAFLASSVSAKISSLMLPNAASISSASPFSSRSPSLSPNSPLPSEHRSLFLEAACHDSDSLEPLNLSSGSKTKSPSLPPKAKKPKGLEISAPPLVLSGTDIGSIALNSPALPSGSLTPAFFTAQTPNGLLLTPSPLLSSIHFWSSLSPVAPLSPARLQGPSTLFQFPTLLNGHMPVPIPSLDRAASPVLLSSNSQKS
# In short: as §1
# FEV = molecular target: T7, FEV (Homo sapiens, UniProt Q99581 1-238); conditions: protein: recombinant; tags: N-terminal GST; dsDNA, one strand shown
# T7 sequence: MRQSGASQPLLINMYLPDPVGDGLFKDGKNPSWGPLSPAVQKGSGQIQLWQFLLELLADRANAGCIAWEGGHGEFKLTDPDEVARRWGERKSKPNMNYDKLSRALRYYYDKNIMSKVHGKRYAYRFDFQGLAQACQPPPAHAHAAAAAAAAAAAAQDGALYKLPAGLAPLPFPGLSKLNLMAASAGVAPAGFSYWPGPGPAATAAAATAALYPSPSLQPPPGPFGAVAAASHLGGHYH
# In short: as §1
# ETV5 = ETV5 (Homo sapiens, UniProt P41161 1-510); conditions: protein: recombinant; tags: N-terminal GST; dsDNA, one strand shown
# ETV5, sequence (P41161 whole entry): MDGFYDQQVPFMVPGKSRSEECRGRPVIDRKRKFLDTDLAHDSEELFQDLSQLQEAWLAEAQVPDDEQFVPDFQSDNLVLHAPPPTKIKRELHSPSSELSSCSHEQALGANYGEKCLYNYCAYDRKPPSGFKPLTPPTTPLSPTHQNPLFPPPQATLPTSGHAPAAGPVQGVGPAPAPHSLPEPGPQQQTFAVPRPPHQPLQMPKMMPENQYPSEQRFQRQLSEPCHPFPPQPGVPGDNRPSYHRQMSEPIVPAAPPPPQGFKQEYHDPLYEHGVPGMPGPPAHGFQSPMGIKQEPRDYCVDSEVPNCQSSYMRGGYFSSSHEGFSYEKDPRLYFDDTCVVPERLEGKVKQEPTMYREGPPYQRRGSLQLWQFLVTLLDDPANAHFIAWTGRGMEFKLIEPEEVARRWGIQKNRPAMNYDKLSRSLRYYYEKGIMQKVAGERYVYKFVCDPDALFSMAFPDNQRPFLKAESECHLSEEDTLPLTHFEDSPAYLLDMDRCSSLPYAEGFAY
# In short: as §1
# HSF1 = HSF1 (Homo sapiens, UniProt Q00613 1-529); conditions: protein: recombinant; tags: N-terminal GST; chain copies: 3; dsDNA, one strand shown
# HSF1, sequence (Q00613 whole entry): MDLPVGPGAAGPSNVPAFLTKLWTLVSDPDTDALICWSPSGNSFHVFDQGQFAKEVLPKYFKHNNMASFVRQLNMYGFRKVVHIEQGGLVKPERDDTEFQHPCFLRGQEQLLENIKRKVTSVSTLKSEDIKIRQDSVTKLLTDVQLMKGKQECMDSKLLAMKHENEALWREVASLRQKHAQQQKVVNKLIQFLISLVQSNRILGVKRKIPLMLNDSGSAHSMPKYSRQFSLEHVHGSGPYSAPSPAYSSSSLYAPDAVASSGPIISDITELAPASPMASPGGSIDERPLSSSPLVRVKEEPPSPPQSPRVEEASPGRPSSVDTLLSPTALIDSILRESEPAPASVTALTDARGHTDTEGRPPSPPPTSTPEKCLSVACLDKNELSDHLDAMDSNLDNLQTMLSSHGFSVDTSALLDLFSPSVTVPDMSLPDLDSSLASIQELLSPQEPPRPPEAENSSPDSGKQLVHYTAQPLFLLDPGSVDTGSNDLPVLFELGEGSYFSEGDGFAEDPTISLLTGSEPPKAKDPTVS
# In short: as §1
# SPIC = molecular target: T8, SPIC (Homo sapiens, UniProt Q8N5J4 1-248); conditions: protein: recombinant; tags: N-terminal GST; dsDNA, one strand shown
# T8 sequence: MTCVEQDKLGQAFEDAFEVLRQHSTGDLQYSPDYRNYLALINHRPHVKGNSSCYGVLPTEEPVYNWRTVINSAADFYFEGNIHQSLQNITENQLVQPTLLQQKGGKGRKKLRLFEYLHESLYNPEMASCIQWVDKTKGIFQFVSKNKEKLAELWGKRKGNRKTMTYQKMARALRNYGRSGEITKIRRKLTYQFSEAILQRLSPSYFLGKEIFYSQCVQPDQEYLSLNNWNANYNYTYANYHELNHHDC
# In short: as §1
# ELF4 = ELF4 (Homo sapiens, UniProt Q99607 1-663); conditions: protein: recombinant; tags: N-terminal GST; dsDNA, one strand shown
# ELF4, sequence (Q99607 whole entry): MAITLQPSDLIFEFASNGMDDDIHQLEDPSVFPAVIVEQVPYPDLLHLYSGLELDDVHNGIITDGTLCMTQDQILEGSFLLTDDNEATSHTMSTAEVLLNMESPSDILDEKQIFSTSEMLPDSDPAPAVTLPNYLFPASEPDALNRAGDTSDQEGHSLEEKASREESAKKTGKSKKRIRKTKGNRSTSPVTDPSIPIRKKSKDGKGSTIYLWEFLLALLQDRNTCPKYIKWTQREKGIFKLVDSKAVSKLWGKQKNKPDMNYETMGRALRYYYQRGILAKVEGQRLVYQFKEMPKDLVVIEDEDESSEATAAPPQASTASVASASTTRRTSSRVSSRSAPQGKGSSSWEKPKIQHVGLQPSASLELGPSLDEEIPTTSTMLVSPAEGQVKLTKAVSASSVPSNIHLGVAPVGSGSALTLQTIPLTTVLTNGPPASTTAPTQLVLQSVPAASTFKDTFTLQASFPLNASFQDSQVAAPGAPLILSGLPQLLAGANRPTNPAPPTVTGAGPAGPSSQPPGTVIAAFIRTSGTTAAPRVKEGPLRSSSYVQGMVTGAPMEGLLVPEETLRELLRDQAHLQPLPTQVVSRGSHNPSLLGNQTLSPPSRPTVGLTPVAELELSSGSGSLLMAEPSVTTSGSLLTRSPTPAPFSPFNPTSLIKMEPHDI
# In short: as §1
# ELK4 = molecular target: T9, ELK4 (Homo sapiens, UniProt P28324-2 1-405); conditions: protein: recombinant; tags: N-terminal GST; dsDNA, one strand shown
# T9 sequence: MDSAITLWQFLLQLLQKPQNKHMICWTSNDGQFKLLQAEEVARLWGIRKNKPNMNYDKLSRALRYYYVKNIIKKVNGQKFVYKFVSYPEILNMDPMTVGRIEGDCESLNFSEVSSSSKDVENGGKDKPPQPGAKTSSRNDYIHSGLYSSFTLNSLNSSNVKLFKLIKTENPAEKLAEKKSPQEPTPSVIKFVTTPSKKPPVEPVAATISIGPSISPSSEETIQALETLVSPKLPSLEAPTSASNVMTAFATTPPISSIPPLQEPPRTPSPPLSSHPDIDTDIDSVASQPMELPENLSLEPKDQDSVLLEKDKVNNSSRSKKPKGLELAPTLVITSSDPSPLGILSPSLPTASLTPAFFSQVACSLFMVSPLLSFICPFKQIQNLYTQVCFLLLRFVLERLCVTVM
# In short: as §1
# ETV2 = molecular target: T10, ETV2 (Homo sapiens, UniProt O00321 1-342); conditions: protein: recombinant; tags: N-terminal GST; dsDNA, one strand shown
# T10 sequence: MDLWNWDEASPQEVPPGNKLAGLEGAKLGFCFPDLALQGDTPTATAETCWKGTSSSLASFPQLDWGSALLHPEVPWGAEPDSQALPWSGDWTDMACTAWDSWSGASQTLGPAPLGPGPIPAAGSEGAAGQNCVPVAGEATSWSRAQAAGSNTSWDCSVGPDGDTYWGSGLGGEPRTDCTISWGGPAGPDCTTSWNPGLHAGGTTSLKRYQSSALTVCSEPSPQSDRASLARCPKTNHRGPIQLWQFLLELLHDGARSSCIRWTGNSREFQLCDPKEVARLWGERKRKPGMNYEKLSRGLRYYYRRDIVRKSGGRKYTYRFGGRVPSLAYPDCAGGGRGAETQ
# In short: as §1
# ELF3 = molecular target: T11, ELF3 (Homo sapiens, UniProt P78545 1-371); conditions: protein: recombinant; tags: N-terminal GST; dsDNA, one strand shown
# T11 sequence: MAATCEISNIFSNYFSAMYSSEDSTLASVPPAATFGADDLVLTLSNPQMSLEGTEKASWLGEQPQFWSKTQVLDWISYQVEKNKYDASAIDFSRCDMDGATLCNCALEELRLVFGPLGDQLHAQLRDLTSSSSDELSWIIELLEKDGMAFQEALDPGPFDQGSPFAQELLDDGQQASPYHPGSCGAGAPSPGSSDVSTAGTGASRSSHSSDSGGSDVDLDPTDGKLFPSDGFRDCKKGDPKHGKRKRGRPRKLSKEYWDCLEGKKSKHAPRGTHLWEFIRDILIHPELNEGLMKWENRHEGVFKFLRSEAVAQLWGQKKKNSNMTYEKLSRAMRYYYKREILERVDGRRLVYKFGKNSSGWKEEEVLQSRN
# In short: as §1
# CRX = CRX (Homo sapiens, UniProt O43186 1-299); conditions: protein: recombinant; tags: N-terminal GST; dsDNA, one strand shown
# CRX, sequence (O43186 whole entry): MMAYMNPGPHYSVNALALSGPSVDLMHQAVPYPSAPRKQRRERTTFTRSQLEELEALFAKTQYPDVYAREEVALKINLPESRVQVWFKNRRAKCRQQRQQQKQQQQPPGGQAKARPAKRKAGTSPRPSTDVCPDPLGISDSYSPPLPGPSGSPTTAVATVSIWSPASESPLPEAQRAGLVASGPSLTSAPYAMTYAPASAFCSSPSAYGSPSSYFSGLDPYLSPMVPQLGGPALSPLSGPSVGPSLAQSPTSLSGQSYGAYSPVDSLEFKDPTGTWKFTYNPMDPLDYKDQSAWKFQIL
# In short: as §1
# ETV1 = ETV1 (Homo sapiens, UniProt P50549 1-477); conditions: protein: recombinant; tags: N-terminal GST; dsDNA, one strand shown
# ETV1, sequence (P50549 whole entry): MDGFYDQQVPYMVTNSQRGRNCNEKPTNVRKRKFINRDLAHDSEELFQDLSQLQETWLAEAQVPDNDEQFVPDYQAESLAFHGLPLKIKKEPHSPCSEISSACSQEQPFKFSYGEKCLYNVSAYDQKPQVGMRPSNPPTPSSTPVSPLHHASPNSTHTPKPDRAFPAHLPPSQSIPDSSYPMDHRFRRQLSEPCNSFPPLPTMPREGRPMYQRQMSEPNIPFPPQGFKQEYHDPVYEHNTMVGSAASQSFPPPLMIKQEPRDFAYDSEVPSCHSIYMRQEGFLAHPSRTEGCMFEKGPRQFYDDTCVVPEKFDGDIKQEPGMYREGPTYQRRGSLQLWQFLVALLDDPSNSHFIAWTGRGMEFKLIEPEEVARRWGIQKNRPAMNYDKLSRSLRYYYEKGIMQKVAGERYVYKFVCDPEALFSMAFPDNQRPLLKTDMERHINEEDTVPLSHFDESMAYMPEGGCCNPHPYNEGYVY
# In short: as §1
sequence,measurement,setting,value
GTTTCG,binding signal,FLI1,"1.28 fold enrichment (6-mer frequency, TF over GST control)"
same,binding signal,ELK1,"1.22 fold enrichment (6-mer frequency, TF over GST control)"
same,binding signal,GABPA,"1.22 fold enrichment (6-mer frequency, TF over GST control)"
same,binding signal,ERG,"1.25 fold enrichment (6-mer frequency, TF over GST control)"
same,binding signal,ELF1,"1.27 fold enrichment (6-mer frequency, TF over GST control)"
same,binding signal,EHF,"1.33 fold enrichment (6-mer frequency, TF over GST control)"
same,binding signal,SPI1,"1.25 fold enrichment (6-mer frequency, TF over GST control)"
same,binding signal,SPIB,"1.23 fold enrichment (6-mer frequency, TF over GST control)"
same,binding signal,ELK3,"1.15 fold enrichment (6-mer frequency, TF over GST control)"
same,binding signal,FEV,"1.27 fold enrichment (6-mer frequency, TF over GST control)"
same,binding signal,ETV5,"1.28 fold enrichment (6-mer frequency, TF over GST control)"
same,binding signal,HSF1,"1.44 fold enrichment (6-mer frequency, TF over GST control)"
same,binding signal,SPIC,"1.24 fold enrichment (6-mer frequency, TF over GST control)"
same,binding signal,ELF4,"1.33 fold enrichment (6-mer frequency, TF over GST control)"
same,binding signal,ELK4,"1.34 fold enrichment (6-mer frequency, TF over GST control)"
same,binding signal,ETV2,"1.24 fold enrichment (6-mer frequency, TF over GST control)"
same,binding signal,ELF3,"1.09 fold enrichment (6-mer frequency, TF over GST control)"
same,binding signal,CRX,"1.09 fold enrichment (6-mer frequency, TF over GST control)"
same,binding signal,ETV1,"1.27 fold enrichment (6-mer frequency, TF over GST control)"

# — article PMC7862700, “An all-to-all approach to the identification of sequence-specific readers for epigenetic DNA modifications on cytosine”
